Test results as given in the supplement of paper PMC7366291.
Structures can show the parent of a compound that is named as a salt. ± gives the standard deviation of the averaged measurements.

System: Danio rerio Tg(wt1b:EGFP) embryo, pronephros
Assay: pronephric angle neck segment to proximal convoluted tubule (mean of left and right), fold change vs DMSO control; higher = larger pronephric angle
Conditions: 25 µM; exposure: 24-48 hpf
Summary of the method: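 Distances and angles describing the pronephros were computed by a Fiji macro from 16 reference points set manually on maximum projections of dorsal images. These images came from dechorionated Tg(wt1b:EGFP) zebrafish embryos held in agarose-filled 96-well plates after exposure to 25 μM compound in 0.5% DMSO, in HEPES-buffered E3 with 0.003% PTU, from 24 to 48 hpf at 28.5°C. Any value more than 2 SD from the feature mean was excluded. Features are stated as fold change relative to the mean of same-day DMSO-treated embryos.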

CC(=O)[C@@]1(O)CC[C@H]2[C@@H]3C[C@H](C)C4=CC(=O)C=C[C@]4(C)[C@@]3(F)[C@@H](O)C[C@@]21C [Fluorometholone] was tested. Which “pronephric angle neck segment” value did it give?
Its value is 0.997 ± 0.035.

With C[C@H](N)[C@H](O)c1cccc(O)c1 [Metaraminol bitartrate] as the compound, how does the “pronephric angle neck segment” value read?
The value was 0.771 ± 0.017.

For CC(NCCc1ccc(O)cc1)C(O)c1ccc(O)cc1 (stereo not given) [Ritodrine hydrochloride], which “pronephric angle neck segment” value is on record?
Its value is 1.038 ± 0.0019.

For C=CCOc1ccccc1OCC(O)CNC(C)C (stereo not given) [Oxprenolol hydrochloride], which “pronephric angle neck segment” value is on record?
The value was 1.0054 ± 0.00047.

Which “pronephric angle neck segment” value does the source give for O=C1c2ccccc2C(=O)C1c1ccccc1 [Phenindione] here?
Its value is 0.919 ± 0.013.

CCc1nn(CCCN2CCN(c3cccc(Cl)c3)CC2)c(=O)n1CCOc1ccccc1 [Nefazodone hydrochloride] was tested. Which “pronephric angle neck segment” value did it give?
The value was 0.989 ± 0.012.

CCN(CC)C(=S)SSC(=S)N(CC)CC [Disulfiram] was tested. Which “pronephric angle neck segment” value did it give?
The value was 1.7 ± 0.043.

CC[C@@]1(O)C(=O)OCc2c1cc1n(c2=O)Cc2cc3c(CN(C)C)c(O)ccc3nc2-1 [Topotecan] was tested. Which “pronephric angle neck segment” value did it give?
Its value is 1.27 ± 0.062.

With C#C[C@]1(O)CC[C@H]2[C@@H]3CCc4cc(O)ccc4[C@H]3CC[C@@]21C [Ethinylestradiol] as the compound, how does the “pronephric angle neck segment” value read?
The value was 1.3 ± 0.015.

CCN1CCN(c2cc3c(cc2F)c(=O)c(C(=O)O)cn3C2CC2)CC1 [Enrofloxacin] was tested. Which “pronephric angle neck segment” value did it give?
The value was 1.01 ± 0.037.

With CCCCNc1c(C(=O)OCC)c(C)nc2c1cnn2CC [Tracazolate hydrochloride] as the compound, how does the “pronephric angle neck segment” value read?
The value was 1.06 ± 0.015.

CC(=O)N[C@@H](CC(C)C)C(=O)O [N-Acetyl-L-leucine] was tested. Which “pronephric angle neck segment” value did it give?
The value was 0.993 ± 0.013.

Cc1nc2ccccn2c(=O)c1CCN1CCC(C(=O)c2ccc(F)cc2)CC1 [Pirenperone] was tested. Which “pronephric angle neck segment” value did it give?
Its value is 0.924 ± 0.0096.

CC(=C(CCO)SSCC1CCCO1)N(C=O)Cc1cnc(C)nc1N (stereo in doubt) [Fursultiamine Hydrochloride] was tested. Which “pronephric angle neck segment” value did it give?
Its value is 1.005 ± 0.0057.

Which “pronephric angle neck segment” value does the source give for CCn1cc(C(=O)O)c(=O)c2cc(F)c(N3CCNC(C)C3)c(F)c21 (stereo not given) [Lomefloxacin hydrochloride] here?
The value was 1.12 ± 0.037.

NC(=O)c1ncn([C@@H]2O[C@H](CO)[C@@H](O)[C@H]2O)n1 [Ribavirin] was tested. Which “pronephric angle neck segment” value did it give?
The value was 0.985 ± 0.017.

How did the “pronephric angle neck segment” value turn out when CN1[C@@H]2CC[C@H]1C[C@@H](OC(=O)c1c[nH]c3ccccc13)C2 [Tropisetron hydrochloride] was run?
Its value is 1.06 ± 0.067.

With CCC1=C(C)CN(C(=O)NCCc2ccc(S(=O)(=O)NC(=O)N[C@H]3CC[C@H](C)CC3)cc2)C1=O [Glimepiride] as the compound, how does the “pronephric angle neck segment” value read?
The value was 1 ± 0.03.

How did the “pronephric angle neck segment” value turn out when COc1ccccc1N1CCN(CC(O)COc2cccc3ccccc23)CC1 (stereo not given) [Naftopidil dihydrochloride] was run?
Its value is 0.966 ± 0.034.

For COc1c(N2CCNC(C)C2)c(F)cc2c(=O)c(C(=O)O)cn(C3CC3)c12 (stereo not given) [Gatifloxacin], which “pronephric angle neck segment” value is on record?
The value was 1 ± 0.04.

How did the “pronephric angle neck segment” value turn out when C=C1C[C@H]2[C@@H]3C=C(C)C4=CC(=O)CC[C@]4(C)[C@H]3CC[C@]2(C)[C@@]1(OC(C)=O)C(C)=O [Melengestrol acetate] was run?
The value was 1.02 ± 0.066.

With COC(=O)C1=C(C)NC(C)=C(C(=O)OCCN(C)Cc2ccccc2)C1c1cccc([N+](=O)[O-])c1 (stereo not given) [Nicardipine hydrochloride] as the compound, how does the “pronephric angle neck segment” value read?
The value was 1.01 ± 0.036.

Which “pronephric angle neck segment” value does the source give for O=S(=O)(O)c1cc(O)ccc1O [Ethamsylate] here?
The value was 0.9847 ± 0.0033.

Which “pronephric angle neck segment” value does the source give for COc1cc(N)c(Cl)cc1C(=O)NC1CCN(Cc2ccccc2)CC1 [Clebopride maleate] here?
Its value is 0.912 ± 0.027.

With CCCCC1C(=O)N(c2ccccc2)N(c2ccccc2)C1=O [Phenylbutazone] as the compound, how does the “pronephric angle neck segment” value read?
Its value is 1.67 ± 0.032.

How did the “pronephric angle neck segment” value turn out when CC(=O)Oc1ccc(C(c2ccc(OC(C)=O)cc2)c2ccccn2)cc1 [Bisacodyl] was run?
Its value is 1.01 ± 0.016.

How did the “pronephric angle neck segment” value turn out when Cc1onc(-c2c(F)cccc2Cl)c1C(=O)N[C@@H]1C(=O)N2[C@@H]1SC(C)(C)[C@@H]2C(=O)O [Flucloxacillin sodium] was run?
Its value is 0.958 ± 0.025.

How did the “pronephric angle neck segment” value turn out when CCCCCCCCNC(C)C(O)c1ccc(SC(C)C)cc1 (stereo not given) [Suloctidil] was run?
The value was 1.48 ± 0.033.

With COc1ccc(-c2ccc3cc(C(=O)O)ccc3c2)cc1C12CC3CC(CC(C3)C1)C2 [Adapalene] as the compound, how does the “pronephric angle neck segment” value read?
Its value is 1.1 ± 0.0022.

With Cn1c(=O)c2c(ncn2CC2OCCO2)n(C)c1=O [Doxofylline] as the compound, how does the “pronephric angle neck segment” value read?
Its value is 1.03 ± 0.03.

With COc1ccccc1OCC(O)COC(N)=O (stereo not given) [Methocarbamol] as the compound, how does the “pronephric angle neck segment” value read?
Its value is 1 ± 0.013.

Which “pronephric angle neck segment” value does the source give for CN(CCCCCCCCCCN(C)C(=O)Oc1cccc([N+](C)(C)C)c1)C(=O)Oc1cccc([N+](C)(C)C)c1 [Demecarium bromide] here?
Its value is 1.078 ± 0.0073.

COc1ccccc1N1CCN(CCCNc2cc(=O)n(C)c(=O)n2C)CC1 [Urapidil hydrochloride] was tested. Which “pronephric angle neck segment” value did it give?
The value was 1.02 ± 0.025.

For CCC(=O)[C@@]1(C)[C@H](C)C[C@H]2[C@@H]3CCC4=CC(=O)C=C[C@]4(C)[C@H]3[C@@H](O)C[C@@]21C [Rimexolone], which “pronephric angle neck segment” value is on record?
The value was 0.965 ± 0.031.

Which “pronephric angle neck segment” value does the source give for Nc1nnc(-c2cccc(Cl)c2Cl)c(N)n1 [Lamotrigine] here?
The value was 0.998 ± 0.039.

How did the “pronephric angle neck segment” value turn out when Nc1ccc(S(=O)(=O)Nc2cnc3ccccc3n2)cc1 [Sulfaquinoxaline sodium salt] was run?
Its value is 1.09 ± 0.012.

How did the “pronephric angle neck segment” value turn out when CC(=O)NS(=O)(=O)c1ccc(N)cc1 [Sulfacetamide sodic hydrate] was run?
The value was 0.9887 ± 0.0093.

Which “pronephric angle neck segment” value does the source give for c1ccc([C@H]2CN3CCSC3=N2)cc1 [Levamisole hydrochloride] here?
The value was 0.979 ± 0.016.

How did the “pronephric angle neck segment” value turn out when CC[N+](CC)(CC)CCOc1cccc(OCC[N+](CC)(CC)CC)c1OCC[N+](CC)(CC)CC [Gallamine triethiodide] was run?
The value was 0.998 ± 0.034.

With Cc1ccc(NC(=O)c2ccc(CN3CCN(C)CC3)cc2)cc1Nc1nccc(-c2cccnc2)n1 [Imatinib] as the compound, how does the “pronephric angle neck segment” value read?
The value was 1.01 ± 0.018.
